Assays:
Experiment in all cases: PBM binding z-score (relative to random genomic background probes); higher = stronger binding; sequences stand for … in GC…GCGATTGACAGCGTAGAATGAAGG
[1] = tested on: PPARg:RXRa DBDmut IVT, anti-RXR (DBD mutation: RXRa K156A/R161A, NR concentration 270 nM, RXRa partner concentration 90 nM)
How it was run: (§1)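 For binding z-scores, the reference was random background probes on custom Agilent 4×180K protein-binding microarrays. These arrays were incubated 1 h with ligand-free nuclear receptor dimers in PBS pH 7.4, 2% milk, 0.02% Triton X-100, 1 mM DTT, 0.2 mg/mL BSA and 0.4 mg/ml salmon testes DNA. Fluorescence was scanned after antibody detection of each partner (one per run) and regression-normalized.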

[2] = tested on: PPARg:RXRa IVT, anti-PPARg (NR concentration 270 nM, RXRa partner concentration 90 nM)
How it was run: as §1

[3] = tested on: PPARg DBDmut:RXRa IVT, anti-PPARg (DBD mutation: PPARg1 K132A/R137A, NR concentration 270 nM, RXRa partner concentration 90 nM)
How it was run: as §1

[4] = tested on: PPARg DBDmut IVT, anti-PPARg (DBD mutation: PPARg1 K132A/R137A, NR concentration 270 nM)
How it was run: as §1

[5] = tested on: PPARg homodimer (NR concentration 180 nM)
How it was run: as §1

[6] = tested on: PXR:RXRa (NR concentration 270 nM, RXRa partner concentration 90 nM)
How it was run: as §1

[7] = tested on: PXR homodimer (NR concentration 270 nM)
How it was run: as §1

[8] = tested on: RARa:RXR (NR concentration 270 nM, RXRa partner concentration 90 nM)
How it was run: as §1

[9] = tested on: RARa homodimer (NR concentration 270 nM)
How it was run: as §1

[10] = tested on: RARb:RXRa (NR concentration 270 nM, RXRa partner concentration 90 nM)
How it was run: as §1

[11] = tested on: RARb homodimer (NR concentration 270 nM)
How it was run: as §1

[12] = tested on: RARg:RXRa (NR concentration 270 nM, RXRa partner concentration 90 nM)
How it was run: as §1

[13] = tested on: RARg homodimer (NR concentration 270 nM)
How it was run: as §1

[14] = tested on: RXRa DBDmut IVT, anti-RXR (DBD mutation: RXRa K156A/R161A, NR concentration 90 nM)
How it was run: as §1

[15] = tested on: RXRa homodimer (NR concentration 180 nM)
How it was run: as §1

[16] = tested on: THRa:RXRa (NR concentration 90 nM, RXRa partner concentration 90 nM)
How it was run: as §1

[17] = tested on: THRa homodimer (NR concentration 90 nM)
How it was run: as §1

[18] = tested on: VDR homodimer (NR concentration 270 nM)
How it was run: as §1

Sequence	PBM binding z-score [1]	PBM binding z-score [2]	PBM binding z-score [3]	PBM binding z-score [4]	PBM binding z-score [5]	PBM binding z-score [6]	PBM binding z-score [7]	PBM binding z-score [8]	PBM binding z-score [9]	PBM binding z-score [10]	PBM binding z-score [11]	PBM binding z-score [12]	PBM binding z-score [13]	PBM binding z-score [14]	PBM binding z-score [15]	PBM binding z-score [16]	PBM binding z-score [17]	PBM binding z-score [18]
CAAACTAGGTCAAGGTCGAAGTCGGTTTGTGCCA	8.51	8.63	2.92	2.06	3.02	2.71	0.704	3.14	0.902	4.47	3.74	4.38	5.12	2.45	3.49	3.55	2.45	2.48
AGGCAAAGTTCATCTAGGTAACGTAAGATATGCT	1.08	3.73	1.34	0.748	3.08	5.33	6.34	3.96	1.67	4.72	3.56	5.33	5.75	4.59	4.37	3.18	0.436	4.85
GCTAGTTGGACAGTAAAAGGTCACACACCGGTCG	0.431	2.16	-0.417	-0.407	3.24	4.68	1.09	5.53	1.25	3.95	5.22	4.89	4.27	0.31	4.94	3.55	1.71	1.59
ACAGACAGATGATGAAGGTAACTCAGGCTATCAT	-0.169	-0.00444	1.17	0.707	0.677	-0.0799	0.468	0.101	0.591	0.13	0.176	0.199	0.513	-0.152	0.225	0.742	0.192	0.335
CCTACTGGGCCACGAAAGGTCATTGGTTCAGTGA	5.54	5.88	-0.165	-0.319	3.95	5.47	3.04	5.74	0.693	3.96	4.95	4.88	4.56	0.546	5.25	3.8	1.18	3.08
AGAATGAGGTTACGAAAGATCAGGGAAACGCTTG	4.25	3.64	0.808	0.386	0.0598	1.44	-0.57	2.32	-0.313	2.21	0.671	2.26	1.68	1.11	2.73	2.89	0.487	0.194
TCTAGCAGGGCAGAGGGTCACTCAAGAGGTACGG	1.26	1.9	-0.31	-0.497	1.22	1.7	-0.546	2.42	-0.749	2.61	2.89	3.12	2.36	-0.00739	2.68	1.6	-0.329	0.66
ATCTCTAGGTAACCAAGTTCCGTGAATGCCGAAC	3.6	2.9	0.664	0.557	0.453	0.03	0.0548	0.264	0.19	0.435	-0.23	0.14	0.215	0.0901	0.217	0.694	0.462	-0.111
TAGCCTAGGTCATTCAGGGGCCAGTATAGAAAGC	1.64	2.89	-0.179	0.357	1.37	2.57	-0.0401	2.74	-0.372	3.79	3.29	6.13	4.44	1.6	2.84	3.45	0.509	1.32
CATACAGGGTCAGTTAGGCCAGAGTAGGGACGGC	0.861	2.08	1	0.259	2.09	1.55	0.258	2.17	0.791	3.67	2.87	3.61	3.84	1.68	2.94	2.77	1.04	1.69
GCTGCTAGGTCAACTGATGTTCAGCTAAAGCTCG	4.93	4.11	-0.364	-1.06	1.1	1.64	-0.723	2.27	-0.512	4.32	3.45	4.37	5.51	1.81	2.95	2.89	1.02	0.0528
TCATATAGGTCAATGCTAGGTGAAAGTCCGATCT	6.69	6.83	1.25	2.16	2.7	2.78	0.347	3.7	1.3	4.21	3.86	5.46	5.11	2.09	4.2	3.7	0.903	0.879
CGGACTAGGTCAAGGACAGTGAATCTCCGCACGC	7.61	7.26	-0.333	-0.703	0.837	0.934	-0.0489	1.7	0.338	3.49	2.94	3.54	4.28	1.29	2.33	2.8	2.06	-0.118
CCTCGGAGGCCAGAAGGTCAGAGCTGTCCGCTTT	-0.00859	-0.274	-1.71	-1.89	0.843	1.32	-0.625	2.12	-0.274	2.98	3.49	3.66	3.12	-0.11	2.05	1.67	0.0524	-0.311
AGAATGAGGTTAAGATCAAGGAAACAGAATACAT	2.65	2.43	1.67	0.683	0.598	1.13	0.0373	1.75	0.928	1.88	0.789	2.02	1.57	1.13	2.68	2.39	0.555	0.551
TCATATAGGTAAAAGATGAAAGTCGGTGTGGTAA	4	2.54	1.07	0.573	0.893	0.672	0.283	1.08	1.1	0.338	-0.433	0.301	0.223	1.73	0.923	0.0309	0.103	-0.0575
CCTCGGAGGACGGAAGGTCAGAGCTGTCCGCTTT	-0.591	-0.453	-1.93	-2.58	1.18	1.33	0.186	1.76	-0.121	2.6	2.97	2.49	2.14	-0.0504	1.69	1.94	-0.304	-0.0606
CAAACTAGGTCAAAGATCAAAGTCGAGCCAACCA	8.07	8.58	1.49	0.885	1.76	2.81	0.46	4.42	0.53	3.99	2.5	4.93	4.62	1.97	5.28	2.9	0.494	0.479
CAAACTAGGTCACAGAGGTCAAAGCCCGTGCGTA	8.71	9.13	4.98	2.72	4.59	6.66	10.8	7.48	2.65	5.27	5.57	7.25	7.63	3.22	7.75	4.82	2.99	6.06
TTACCAAGGTGAAAAGTCGTTGATGCACGCCTTG	1.72	2.64	0.0551	0.367	0.274	0.136	-0.523	0.987	-0.563	1.06	0.298	0.676	0.264	-0.185	1.15	1.37	0.0466	-0.327
CCAGACAGGTGAGAAGGTAACCCAGCCTCGATTA	1.18	0.79	-0.0117	-0.618	0.918	-0.0868	0.187	0.417	0.439	0.682	0.888	0.695	0.557	-0.131	0.558	0.444	0.455	-0.253
GGAACGAGGGCACTCGAGTTGATAGCATGGCGAT	4.02	3.11	0.411	-0.728	-0.479	2.52	-0.193	0.513	-0.815	1.93	0.585	0.902	1.45	2.21	0.67	2.41	-0.47	1.75
CGAACTAGGTCATCCAGGACATTGAATACATTGA	8.08	8.47	4.18	1.44	2.2	2.71	3.75	2.82	1.01	3.92	3.11	3.95	4.63	2.66	2.95	3.87	2.27	3.47
GGAACGAGGGCATTCGAGTTGATGGCATGGCGAT	3	2.1	-0.485	-0.554	-0.644	3.26	1.55	0.115	-0.893	1.6	0.552	1.05	1.17	3.15	0.655	2.96	-0.631	3.46
CGTCCAAGGTCACTGCTAGGTCAGTGAAAGCATT	3.59	4.59	-0.128	0.266	3.91	4.72	1.09	5.65	0.316	5.42	4.78	7.45	7.04	3.66	5.2	4.48	3.39	3
GTAACGAGGGCAAGTTGATAGCAGAGTTTGATGG	3.49	3.09	0.298	0.937	0.983	0.884	1.23	0.596	0.449	2.58	1.71	1.66	1.86	2.07	0.851	1.36	0.0846	2.23
ACAGACAGGTGATGAAGGTAACTCGGGCTATCAT	0.382	0.0218	-0.282	-0.148	0.503	-0.0935	0.344	0.209	0.291	0.263	0.556	0.166	0.396	-0.159	0.351	0.765	0.0589	-0.217
TGAATGAGGGTAAAGATCAGGGAACGTGGCGTCG	2.27	3.04	0.811	1.2	1.24	-0.131	-0.487	0.239	0.383	0.817	-0.018	0.443	0.391	-0.234	1.07	0.432	-0.386	-0.201
AATACAGGGTCATCGCAGGCCAGAGTACGCACAG	2.75	4.33	1.54	0.985	1.94	5.07	0.737	4.69	1.07	4.45	3.53	5.41	5.21	3.48	6.8	4.75	1.42	3.55

— the supplement of paper PMC6555819
